Reference: PubChem BioAssay (NCI)
The panel holds about 79,000 compounds, 15% with a hit somewhere; the sample as a whole holds those more often. No stated cut-off is given here; in the data, active means growth inhibition above about 70%; inactive means the rest.

How the values were obtained:
[1] = NCI Yeast Anticancer Drug Screen. Data for the rad50 strain (AID 155);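 further: 0% = growth of vehicle-only cultures of the same strain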; details: S. cerevisiae rad50 strain growth inhibition; at 50.0 µM; hits give high values
Summary of the method: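 Compounds were tested on a yeast strain with an engineered DNA damage repair alteration; the reported value is growth inhibition normalised to vehicle treatment.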

[2] = NCI Yeast Anticancer Drug Screen. Data for the mec2-1 strain (AID 157); details: S. cerevisiae mec2-1 strain, at 50.0 µM, hits give high values
Summary of the method: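 Mutant yeast (mec2-1) grown with compound; growth inhibition relative to vehicle control reported.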

[3] = NCI Yeast Anticancer Drug Screen. Data for the sgs1 mgt1 strain (AID 161);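 further: 0% = growth of cultures given vehicle only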; details: S. cerevisiae sgs1 mgt1 strain, at 50.0 µM, hits give high values
Summary of the method: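 Compounds are added to genetically altered yeast, and growth is compared with cultures given vehicle alone to give percent inhibition.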

[4] = NCI Yeast Anticancer Drug Screen. Data for the cln2 rad14 strain (AID 165);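 further: 0% = growth equal to vehicle treated cultures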; details: S. cerevisiae cln2 rad14 strain, at 50.0 µM, hits give high values
Summary of the method: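 Readout is yeast growth inhibition versus vehicle-treated controls, using a strain with cln2 and rad14 alterations exposed to compound.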

[5] = NCI Yeast Anticancer Drug Screen. Data for the bub3 strain (AID 167); details: S. cerevisiae bub3 mutant strain, at 50.0 µM, hits give high values
Summary of the method: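 Growth of a checkpoint-deficient yeast mutant is measured after compound exposure. Values represent inhibition relative to vehicle.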

[6] = NCI Yeast Anticancer Drug Screen. Data for the mlh1 rad18 strain (AID 175); details: S. cerevisiae mlh1 rad18 strain growth inhibition; at 50.0 µM; hits give high values
Summary of the method: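 Genetically defined yeast (DNA repair-deficient) exposed to compounds; growth inhibition determined relative to vehicle.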

Measured: growth inhibition

O=C(O)CCCSc1ccc2ccccc2c1
inactive: [1] 48.5% | [2] 3.75% | [3] 45.6% | [4] 24.9% | [5] 4.55% | [6] 38.3%

COc1ccc2c(c1)OCCN(C)OC2c1cccc(Cl)c1 (stereo unspecified)
inactive: [1] -4.55% | [2] -6.45% | [3] -7.15% | [4] -5.15% | [5] 9.4% | [6] 6.7%

CCOC(=O)N1CCc2cc(OC)c(OC)c3c2c1cc1cc(OC)c(OC)cc13
inactive: [1] -9.2% | [2] 18.9% | [3] -4.55% | [4] -35.5% | [5] 16.1% | [6] 16.4%

Clc1c2ncccc2cc2n[nH]nc12
inactive: [1] 14.9% | [2] 21.2% | [3] 24% | [4] 6.55% | [5] 5.8% | [6] 17.1%

O=C(CCC(NC(=O)OCc1ccccc1)C(=O)OCc1ccccc1)Nc1cccc(OCc2ccccc2)c1 (stereo unspecified)
inactive: [1] -16.2% | [2] -18.1% | [3] -1.15% | [4] -23.6% | [5] -20% | [6] -27.4%

CC(C)N(CCC#N)C(=S)Nc1cccc2ccccc12
inactive: [1] 17.1% | [2] 10.1% | [3] 19.6% | [4] 14.9% | [5] 12.2% | [6] -8.2%

Cc1csc[n+]1C/C(=N/O)c1ccc(I)cc1
inactive: [1] 36.2% | [2] -3.75% | [3] 14.8% | [4] 3.65% | [5] 2.75% | [6] 17.1%

O=c1c2ccccc2n2c(-c3ccc(O)cc3)nnc2n1-c1ccccc1
inactive: [1] -30.3% | [2] -17.1% | [3] 4.4% | [4] 7.75% | [5] 1.5% | [6] -14.8%

ClC1=Cc2cccc3cccc1c23
inactive: [1] 1.55% | [2] 6.15% | [3] 0.2% | [4] 2.5% | [5] 12.4% | [6] 3.8%

COc1ccccc1Cn1nc(OC)c2cc([N+](=O)[O-])ccc21
inactive: [1] 27.6% | [2] 30.6% | [3] -6.1% | [4] 2.05% | [5] -17.9% | [6] -64.7%

COC(=O)c1cc2c3c(ccc2[nH]1)N(C(=O)c1cc2c4c(ccc2[nH]1)N(C(=O)c1cc2c5c(ccc2[nH]1)N(C(N)=O)CC5)CC4)CC3
inactive: [1] 18.8% | [2] 5.05% | [3] -2.05% | [4] 15.7% | [5] 29.8% | [6] 11.9%

CCOC1CCCC(OCC)O1 (stereo unspecified)
inactive: [1] -44.4% | [2] -48.5% | [3] -19.9% | [4] 12% | [5] -37.6% | [6] -27.9%

FC1(F)SC2c3ccccc3CC2C1(F)F (stereo unspecified)
inactive: [1] 20.4% | [2] 6.15% | [3] 7.75% | [4] -47.2% | [5] 8.35% | [6] 9.95%

CSCCC(C(=O)O)N(CC1(O)OCC(O)C(O)C1O)N=O (stereo unspecified)
inactive: [1] -18.4% | [2] -24.6% | [3] -17.6% | [4] -9.15% | [5] -11.4% | [6] -11.2%

COC(=O)c1ccc(OC(=O)Nc2ccc(C)cc2)cc1
inactive: [1] -7.15% | [2] -9.6% | [3] -8.45% | [4] -9.4% | [5] 13.6% | [6] -6.6%

Cc1c2ccccc2cc2c1ccc1c(Br)cccc12
inactive: [1] 10.1% | [2] -3.45% | [3] 21.3% | [4] 25.8% | [5] 12.1% | [6] 5.8%

Cc1cccc2c1C1C(CC2=O)C(=O)c2ccccc2C1C (stereo unspecified)
inactive: [1] 7% | [2] -17.8% | [3] 3.5% | [4] 8.9% | [5] 11.6% | [6] 11.5%

CC12CCC(C(Br)C1=O)C2(C)CBr (stereo unspecified)
inactive: [1] -9.8% | [2] 5.75% | [3] 20.4% | [4] 23.8% | [5] 9% | [6] -0.7%

N#Cc1nc(CC(=O)c2ccccc2Cl)c(CC(=O)c2ccccc2Cl)nc1C#N
inactive: [1] 22.4% | [2] 20.1% | [3] 5.6% | [4] 25.4% | [5] 13.4% | [6] 19.4%

CCOC(=O)Cn1c(C)nc2nn(Cc3ccccc3)cc2c1=O
inactive: [1] -49.7% | [2] -56.1% | [3] -36.2% | [4] -1.35% | [5] -32.9% | [6] -30.8%

CCCCC/C=C/C(CC)(C(=O)OCC)C(=O)OCC
inactive: [1] -5.95% | [2] 20.9% | [3] 13.6% | [4] -60% | [5] 40.9% | [6] 6.1%

C[C@@]12CCC[C@H]1[C@@H]1CCC3=CC(=O)CC[C@]3(C)[C@H]1CC2
inactive: [1] 4.15% | [2] 1.45% | [3] -5.55% | [4] -27.1% | [5] 10.7% | [6] 1.05%

Cc1ccc(-n2ncc3c(N)ncnc32)cc1
inactive: [1] 10.2% | [2] 12.4% | [3] 2.6% | [4] -19% | [5] -7.8% | [6] -14.2%

O=C(COc1ccc(Cl)cc1)OCCCl
inactive: [1] 10% | [2] 8.3% | [3] 9.1% | [4] 0.35% | [5] 9.3% | [6] 8.3%

CC(=O)N1C(=O)C(=O)c2cc(Cl)ccc21
inactive: [1] -1.85% | [2] -6.9% | [3] 3.95% | [4] -2.1% | [5] -0.2% | [6] -1.6%

CN(C)c1nc2nc[nH]c2c(=S)n1C
inactive: [1] 7.45% | [2] 6% | [3] 4.1% | [4] 24.6% | [5] -9.6% | [6] 0.15%

CC1=NN(c2cc(S(=O)(=O)O)ccc2Cl)C(=O)C1N=Nc1ccccc1 (stereo unspecified)
inactive: [1] -23.3% | [2] -26.2% | [3] -30.1% | [4] 12.3% | [5] -20.6% | [6] -24.8%

CC(=O)c1c2c(cc3c1CCC3)CCC2
inactive: [1] -15.4% | [2] -47.2% | [3] -20.1% | [4] -26% | [5] -21.7% | [6] -0.8%

Oc1cccc2ccc(Br)nc12
inactive: [1] -10.1% | [2] 15.2% | [3] 7.25% | [4] 4.9% | [5] 5.45% | [6] -3.25%

O=C(O)C(C(C(=O)O)P(=O)(O)O)P(=O)(O)O (stereo unspecified)
inactive: [1] -17.9% | [2] -30.8% | [3] -50.6% | [4] -38.8% | [5] -12.2% | [6] -62.3%

Nc1nc(N)c2ccccc2n1
inactive: [1] -11.3% | [2] 13.8% | [3] -5.2% | [4] -0.5% | [5] -6.9% | [6] -1.7%

Cc1nc(NS(=O)(=O)c2ccc(N)cc2)nc(C)c1Br
inactive: [1] -9.75% | [2] -9.55% | [3] 4.1% | [4] -52% | [5] -14.7% | [6] -15.1%

c1ccc2cc(SSc3ccc4ccccc4c3)ccc2c1
inactive: [1] -30.1% | [2] -23.8% | [3] -15.9% | [4] 0.1% | [5] -17.2% | [6] -4.85%

COC(=O)C(C)(C)c1ccccc1C(C)(C)C(=O)OC
inactive: [1] -5.85% | [2] 6.05% | [3] -1.4% | [4] -7.95% | [5] 9.35% | [6] 3.9%

O=Cc1c2c(cc3c1CC1(C3)Cc3cc4c(c(C=O)c3C1)CCC4)CCC2
inactive: [1] -26.4% | [2] -40.1% | [3] -25.9% | [4] 3.7% | [5] 26.8% | [6] 1.35%

N#C/C(=C\n1c(=S)[nH]c2ccc([N+](=O)[O-])cc21)c1cccc(Cl)c1
inactive: [1] -25.2% | [2] -13.9% | [3] -34.1% | [4] 3.75% | [5] -2.45% | [6] -11.2%

COC1=NN2C(OC)(c3ccccc3)c3c(-c4ccccc4)sc(-c4ccccc4)c3C2(c2ccccc2)S1 (stereo unspecified)
inactive: [1] 29.4% | [2] 2.1% | [3] 5.15% | [4] 37.6% | [5] 1.9% | [6] 5.5%

O=C(O)CC(CSCP(=O)(O)O)C(=O)O (stereo unspecified)
inactive: [1] 6.95% | [2] 1.55% | [3] 3.05% | [4] -7.85% | [5] 1.45% | [6] 15.7%

CC1(C)[C@H]2Cc3c(ccc4c3C(=O)OC4=O)[C@@H]1C2
inactive: [1] 6.75% | [2] -3.9% | [3] 0.35% | [4] -30.6% | [5] -17.4% | [6] 2.45%

CN(C)S(=O)(=O)c1ccc(Nc2ccc(O)c3c2C(=O)c2c([N+](=O)[O-])ccc(O)c2C3=O)cc1
inactive: [1] 54.9% | [2] 13.4% | [3] -31.9% | [4] -8.3% | [5] -27.8% | [6] 26.1%

COC(=O)/C(=C\C(=O)c1ccc(Br)cc1)NN=C(c1ccccc1)c1ccccc1
inactive: [1] -20.3% | [2] -1.55% | [3] -3.3% | [4] 4.25% | [5] -20.1% | [6] -20.4%
